# Measured values from PubChem BioAssay (NCATS).
# Inconclusive results are not listed. A call without a number means that no potency is given here. Active and inactive are the calls of the source. The call rests on the fitted dose curve; in most records, active means well fitted curve in the direction sought with a large enough effect; inconclusive means small, poorly fitted or top-dose-only effect, or another doubt; inactive means no such curve, though single readings can be large; an effect the other way counts as inactive or inconclusive.
# Legend:
# [1] = molecular target: Catechol O-methyltransferase (Homo sapiens) (UniProt P21964); test: Confirmatory Screen for Target Class Profiling of Small Molecule Inhibitors of Methyltransferases (AID 1745852); settings: MTase-Glo luminescence, SAH detection, recombinant enzyme; measured here: COMT max response; stronger effect = lower value
# Catechol O-methyltransferase (Homo sapiens), sequence (P21964 whole entry, looked up): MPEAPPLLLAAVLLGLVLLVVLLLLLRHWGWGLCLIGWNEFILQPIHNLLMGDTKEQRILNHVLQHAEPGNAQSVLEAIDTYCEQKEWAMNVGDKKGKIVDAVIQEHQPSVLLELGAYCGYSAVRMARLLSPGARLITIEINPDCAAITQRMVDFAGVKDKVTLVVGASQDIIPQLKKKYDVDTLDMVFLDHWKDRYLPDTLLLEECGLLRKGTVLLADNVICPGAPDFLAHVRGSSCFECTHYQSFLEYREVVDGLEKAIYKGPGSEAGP
# [2] = molecular target: Guanidinoacetate N-methyltransferase (Homo sapiens) (UniProt Q14353); test: as above; settings: MTase-Glo luminescence, SAH detection, recombinant enzyme; at 57.3 µM (top of the series)
# [3] = molecular target: Nicotinamide N-methyltransferase (Homo sapiens) (UniProt P40261); test: as above; settings: MTase-Glo luminescence, SAH detection, recombinant enzyme; measured here: NNMT max response; stronger effect = lower value
# Nicotinamide N-methyltransferase (Homo sapiens), sequence (P40261 whole entry, looked up): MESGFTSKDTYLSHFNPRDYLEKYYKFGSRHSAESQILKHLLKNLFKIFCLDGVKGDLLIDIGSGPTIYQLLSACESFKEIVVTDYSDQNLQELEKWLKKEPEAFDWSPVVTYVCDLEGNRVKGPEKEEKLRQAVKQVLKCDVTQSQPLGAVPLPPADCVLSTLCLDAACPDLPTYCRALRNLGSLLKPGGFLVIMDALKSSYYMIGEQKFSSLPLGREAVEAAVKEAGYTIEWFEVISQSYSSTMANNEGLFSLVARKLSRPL
# [4] = molecular target: Phenylethanolamine N-methyltransferase (Homo sapiens) (UniProt P11086); test: as above; settings: MTase-Glo luminescence, SAH detection, recombinant enzyme; measured here: PNMT max response; stronger effect = lower value
# Phenylethanolamine N-methyltransferase (Homo sapiens), sequence (P11086 whole entry, looked up): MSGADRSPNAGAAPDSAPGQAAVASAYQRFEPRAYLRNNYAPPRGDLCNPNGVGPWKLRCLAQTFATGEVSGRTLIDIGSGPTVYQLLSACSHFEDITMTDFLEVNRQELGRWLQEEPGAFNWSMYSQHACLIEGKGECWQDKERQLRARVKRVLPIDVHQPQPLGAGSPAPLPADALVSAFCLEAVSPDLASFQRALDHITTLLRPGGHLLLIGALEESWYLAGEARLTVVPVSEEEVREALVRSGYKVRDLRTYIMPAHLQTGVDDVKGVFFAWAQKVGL
# [5] = molecular target: Glutathione peroxidase 1 (Homo sapiens) (UniProt P07203); test: Primary qHTS Assay for Inhibitors of Recombinant Selenoprotein Glutathione Peroxidase 1 (GPX1) (AID 1845191); further: nearly all actives have a fitted effect of over 65% in size; further: potency means the concentration at half of the fitted maximal effect
# Glutathione peroxidase 1 (Homo sapiens), sequence (P07203 whole entry, looked up): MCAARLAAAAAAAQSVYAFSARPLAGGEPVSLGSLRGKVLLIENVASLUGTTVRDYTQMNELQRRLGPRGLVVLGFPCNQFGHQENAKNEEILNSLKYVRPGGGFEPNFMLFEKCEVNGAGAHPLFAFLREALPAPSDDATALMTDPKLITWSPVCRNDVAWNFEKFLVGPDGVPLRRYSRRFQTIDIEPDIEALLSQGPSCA
# How it was run: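 GR-coupled assay: compounds preincubated 30 min at room temperature with GPX1, then reaction started with CHP; final 10 nM GPX1, 1 mM GSH, 0.5 mM CHP, 0.5 mM NADPH, 100 nM GR, 0.01% BSA, pH 7.5 Tris buffer. NADPH fluorescence (340/450 nm) read at 0 and 15 min.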
# [6] = molecular target: Phospholipid hydroperoxide glutathione peroxidase GPX4 (Homo sapiens) (UniProt P36969); test: Primary qHTS Assay for Inhibitors of Recombinant Selenoprotein Glutathione Peroxidase 4 (GPX4) (AID 1845192); further: nearly all actives have a fitted effect of over 65% in size
# Phospholipid hydroperoxide glutathione peroxidase GPX4 (Homo sapiens), sequence (P36969 whole entry, looked up): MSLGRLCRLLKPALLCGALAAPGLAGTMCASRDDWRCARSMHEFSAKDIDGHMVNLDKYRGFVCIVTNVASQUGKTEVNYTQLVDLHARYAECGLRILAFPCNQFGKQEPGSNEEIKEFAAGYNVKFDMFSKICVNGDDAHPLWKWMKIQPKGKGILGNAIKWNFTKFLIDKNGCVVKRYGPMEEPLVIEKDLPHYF
# How it was run: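 GR-coupled assay: recombinant GPX4 preincubated 30 min with compound at room temperature; final 200 nM GPX4, 1 mM GSH, 0.5 mM cumene hydroperoxide, 0.5 mM NADPH, 100 nM GR, 0.01% BSA, pH 7.5 Tris. NADPH fluorescence (340/450 nm) read at 0 and 15 min.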
# [7] = molecular target: Luciferin 4-monooxygenase (Photinus pyralis) (UniProt P08659); test: Primary firefly luciferase (FLuc) qHTS assay for identification of artifact compounds. (AID 1845220); further: nearly all actives have a fitted effect of over 60% in size
# How it was run: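 D-luciferin and ATP (10 uM each, final) in Tris acetate buffer pH 7.6 were incubated with compounds for 15 min at room temperature. The reaction was started with 10 nM Photinus pyralis luciferase and luminescence read after 5 min. Percent inhibition was fitted to a 4-parameter Hill equation.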
# [8] = Primary fluorescence-based thiol-reactive (MSTI) qHTS assay for identification of artifact compounds. (AID 1845221);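 further: thiol-reactive compounds lower the probe fluorescence signal; nearly all actives have a fitted effect of over 65% in size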
# How it was run: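 A multi-concentration qHTS design tested compounds against 4 uM MSTI, pH 7.4 phosphate-buffered saline. Plates were protected from light for 1 h at room temperature before imaging fluorescence.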
# [9] = system: Nanoluciferase (engineered Oplophorus gracilirostris luciferase); test: Primary Nanoluciferase (NLuc) qHTS assay for identification of artifact compounds. (AID 1845222)
# How it was run: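 Diluted conditioned medium from NLuc-expressing S16 cells treated with compounds for 15 min at room temperature, then Nano-Glo substrate added; luminescence read after 5 min. Percent inhibition versus no-enzyme and DMSO controls fitted to 4-parameter Hill equation.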
# [10] = NCATS anti-infectives library activity on HEK293 viability as a counter-qHTS vs the C. elegans viability qHTS (AID 1745854);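 further: HEK293 cells exposed to compounds for 24 hr before the viability read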; further: potency means the concentration at half of the fitted maximal effect
# How it was run: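 HEK293 cells (1,500/well) exposed 24 hr at 37C to 1:5 titrations, up to 41.7 uM final; counter-screen to a C. elegans viability qHTS. Viability by CellTiter-Glo luminescence after 10 min at room temperature; digitonin as control.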
# [11] = Primary redox qHTS assay for identification of artifact compounds. (AID 1845223)
# How it was run: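 Amplex Red (25 uM) and HRP (250 mU/mL) in HBSS, with compounds for 15 min, then 250 uM DTT for 30 min, room temperature, dark. Fluorescence 525/598 nm read; normalized to DMSO and 10 uM DA3003; Hill fit.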
# [12] = molecular target: Metallo-beta-lactamase type 2 (Klebsiella pneumoniae) (UniProt C7C422); test: qHTS to identify inhibitors of the New Delhi Metallo-beta-lactamase (NDM): assay validation screen against the NCATS LOPAC Collection (AID 1794843);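 further: nitrocefin turnover by NDM-1 measured as 485 nm absorbance at plateau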
# Metallo-beta-lactamase type 2 (Klebsiella pneumoniae), sequence (C7C422 whole entry, looked up): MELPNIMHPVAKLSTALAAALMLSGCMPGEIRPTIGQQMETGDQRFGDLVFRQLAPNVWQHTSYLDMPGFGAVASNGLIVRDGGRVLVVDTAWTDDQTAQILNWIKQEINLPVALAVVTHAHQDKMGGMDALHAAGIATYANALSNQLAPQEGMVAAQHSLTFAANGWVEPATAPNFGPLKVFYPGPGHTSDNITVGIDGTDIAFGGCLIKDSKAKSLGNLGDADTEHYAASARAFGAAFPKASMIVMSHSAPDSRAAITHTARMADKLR
# How it was run: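 NDM-1 at 2 nM final in 50 mM HEPES pH 7.0, 1 uM ZnSO4, 0.01% Tween20, preincubated with LOPAC compounds pinned in DMSO; 50 uM nitrocefin (stock) added. Hydrolysis read as absorbance at 485 nm in the plateau phase.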
# [13] = Viability counterscreen for antagonist of constitutive androstane receptor (CAR) against the NCATS DSHEA and TCM libraries (AID 1794837);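 further: compound exposure lasted 24 h before viability reading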
# How it was run: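 Viability was measured by CellTiter-Fluor fluorescence (405/540 nm, 1 hr) in HepG2-CYP2B6-hCAR cells. Cells were co-treated 24 hr with 48 uM CITCO (final), antagonist mode, and test substances.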
# [14] = Viability counterscreen for agonist of constitutive androstane receptor (CAR) against the NCATS DSHEA and TCM libraries (AID 1794838);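 further: cells exposed to compound for 24 h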
# How it was run: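 Cell viability, from CellTiter-Fluor fluorescence (405/540 nm), was scored after a 24 h, 37C exposure of HepG2 cells carrying CYP2B6 reporter and hCAR to test substances in presence of 0.75 uM PK11195.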
# [15] = molecular target: Nuclear receptor subfamily 1 group I member 3 (Homo sapiens) (UniProt Q14994); test: Primary qHTS for agonist of constitutive androstane receptor (CAR) against the NCATS DSHEA and TCM libraries (AID 1794839);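 further: HepG2 cells expressing human CAR with a CYP2B6 reporter plus PK11195 antagonist; luciferase reporter luminescence read with ONE-Glo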
# Nuclear receptor subfamily 1 group I member 3 (Homo sapiens), sequence (Q14994 whole entry, looked up): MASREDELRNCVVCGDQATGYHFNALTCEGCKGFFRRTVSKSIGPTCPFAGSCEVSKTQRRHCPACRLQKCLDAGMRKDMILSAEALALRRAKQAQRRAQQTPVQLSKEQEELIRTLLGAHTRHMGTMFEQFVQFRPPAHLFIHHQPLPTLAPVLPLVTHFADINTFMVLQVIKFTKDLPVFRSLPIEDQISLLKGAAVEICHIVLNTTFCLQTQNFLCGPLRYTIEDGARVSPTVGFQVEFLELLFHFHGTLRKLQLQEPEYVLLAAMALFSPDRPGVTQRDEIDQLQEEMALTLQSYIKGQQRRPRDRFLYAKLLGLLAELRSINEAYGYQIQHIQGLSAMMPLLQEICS
# How it was run: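 Agonist mode in presence of hCAR antagonist PK11195 (0.75 µM final): test substances, 24 h, 37 °C, on HepG2-CYP2B6-hCAR cells. Same-well readouts: fluorescence viability, then ONE-Glo luminescence; CITCO as reference agonist.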
# [16] = HepG2 viability counterscreen (readout 2: ATP content) against the NCATS DSHEA and TCM libraries (AID 1794840);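 further: HepG2 cells exposed to substances for about 24 h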
# How it was run: (§1)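 Readout 1: cellular protease activity, GF-AFC substrate (25 uM final, 30 min, fluorescence 380/510 nm). Readout 2: ATP content by CellTiter-Glo luminescence after 30 min at RT. Both follow ~24 h exposure of HepG2 cells (1,000/well) to substances.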
# [17] = HepG2 viability counterscreen (readout 1: protease activity) against the NCATS DSHEA and TCM libraries (AID 1794841);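 further: cells exposed to compounds for about 24 h before the protease read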
# How it was run: as §1
# [18] = molecular target: Cytochrome P450 3A4 (Homo sapiens) (UniProt P08684); test: qHTS for inhibitors of CYP3A4 against the NCATS DSHEA and TCM libraries (AID 1919971);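 further: inhibition lowers luminescence from luciferin made by CYP3A4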
# Cytochrome P450 3A4 (Homo sapiens), sequence (P08684 whole entry, looked up): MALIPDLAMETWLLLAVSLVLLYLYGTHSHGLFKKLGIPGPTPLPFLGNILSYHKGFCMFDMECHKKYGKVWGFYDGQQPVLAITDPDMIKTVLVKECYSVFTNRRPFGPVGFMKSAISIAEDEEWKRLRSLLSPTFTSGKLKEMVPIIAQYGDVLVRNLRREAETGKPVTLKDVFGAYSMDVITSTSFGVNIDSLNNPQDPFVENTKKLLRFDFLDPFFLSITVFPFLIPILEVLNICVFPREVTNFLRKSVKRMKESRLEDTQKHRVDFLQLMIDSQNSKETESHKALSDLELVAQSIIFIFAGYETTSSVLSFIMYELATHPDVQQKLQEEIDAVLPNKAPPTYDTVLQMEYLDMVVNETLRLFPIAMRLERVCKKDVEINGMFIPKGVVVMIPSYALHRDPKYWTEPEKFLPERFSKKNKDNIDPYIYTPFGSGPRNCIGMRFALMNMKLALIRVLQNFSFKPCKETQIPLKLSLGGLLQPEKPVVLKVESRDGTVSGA
# How it was run: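 Luminescent P450-Glo format: compounds preincubated 15 min with enzyme and luciferin substrate, reaction run 30-45 min after NADPH regeneration solution. Intraplate controls: ketoconazole for CYP3A4 and CYP2C19, sulfaphenazole for CYP2C9.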
# [19] = molecular target: Cytochrome P450 2D6 (Homo sapiens) (UniProt P10635); test: qHTS for inhibitors of CYP2D6 against the NCATS DSHEA and TCM libraries (AID 1919972)
# Cytochrome P450 2D6 (Homo sapiens), sequence (P10635 whole entry, looked up): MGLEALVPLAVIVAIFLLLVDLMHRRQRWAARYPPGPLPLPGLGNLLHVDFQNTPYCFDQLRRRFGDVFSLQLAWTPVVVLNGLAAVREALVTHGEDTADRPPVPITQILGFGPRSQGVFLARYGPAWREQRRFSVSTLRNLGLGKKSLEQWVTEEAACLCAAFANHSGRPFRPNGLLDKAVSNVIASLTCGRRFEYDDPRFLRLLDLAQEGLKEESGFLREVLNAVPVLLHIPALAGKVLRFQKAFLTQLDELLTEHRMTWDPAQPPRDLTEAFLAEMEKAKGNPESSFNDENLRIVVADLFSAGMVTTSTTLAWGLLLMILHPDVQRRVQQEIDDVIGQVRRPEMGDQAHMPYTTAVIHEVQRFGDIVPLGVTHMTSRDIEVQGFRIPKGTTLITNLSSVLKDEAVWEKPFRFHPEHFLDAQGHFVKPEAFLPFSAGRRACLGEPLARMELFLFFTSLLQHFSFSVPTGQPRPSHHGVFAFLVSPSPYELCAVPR
# How it was run: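 Luminescent P450-Glo read-out of CYP2D6 turnover of a luciferin substrate after NADPH-driven reaction of 30-45 min at room temperature. Compounds were first preincubated 15 min with enzyme at titrated concentrations; quinidine was the intraplate control.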
smiles,measurement,setting,value
O=C1NC2CCCCN2C12CCN(CCCN1c3ccccc3CCc3ccc(Cl)cc31)CC2 (stereo unspecified),activity,[1],-2.76%
same,"activity change, negative = inhibition",[2],1.64%
same,activity,[3],-29.7%
same,activity,[4],-1.01%
same,Potency,[5],inactive
same,Potency,[6],inactive
same,Potency,[7],inactive
same,Potency,[8],inactive
same,Potency,[9],inactive
OCCc1ccccc1,Potency,[10],inactive
same,Potency,[5],inactive
same,Potency,[6],inactive
Nc1nc(=O)n([C@@H]2O[C@H](CO)[C@@H](O)[C@@H]2F)cc1I,Potency,[10],inactive
N=C(N)c1ccc(OCCCOc2ccc(C(=N)N)cc2)cc1,Potency,[5],inactive
C=CC[N+]1([C@H]2C[C@H]3[C@@H]4CC[C@H]5C[C@H](OC(C)=O)[C@@H](N6CCCCC6)C[C@]5(C)[C@H]4CC[C@]3(C)[C@H]2OC(=O)CC)CCCCC1,activity,[1],-2.74%
same,"activity change, negative = inhibition",[2],0%
same,activity,[3],-7.38%
same,activity,[4],-11.5%
same,Potency,[5],inactive
same,Potency,[6],inactive
same,Potency,[7],inactive
same,Potency,[8],inactive
same,Potency,[9],inactive
CCN1C(=O)c2ccccc2C1Nc1ccc(OCCN2CCCCC2)cc1 (stereo unspecified),activity,[1],-0.796%
same,"activity change, negative = inhibition",[2],1.78%
same,activity,[3],1.49%
same,activity,[4],0.197%
same,Potency,[5],inactive
same,Potency,[6],inactive
same,Potency,[7],inactive
same,Potency,[8],inactive
same,Potency,[9],inactive
same,outcome,[11],inactive
CCCCCCCCCCCCCCCC[n+]1ccccc1,Potency,[10],11.2 µM (active)
same,Potency,[5],inactive
same,Potency,[6],inactive
Cc1nn(-c2ccccc2)c(C)c1/C=N/N1CCN(Cc2ccccc2)CC1,outcome,[12],inactive
same,Potency,[5],inactive
same,Potency,[6],inactive
same,Potency,[7],inactive
same,Potency,[8],inactive
same,Potency,[9],inactive
same,outcome,[11],inactive
NC(N)=NCCCCN=C(N)N,outcome,[12],inactive
same,Potency,[5],inactive
same,Potency,[6],inactive
Nc1ncnc2n[nH]c(Nc3ccc(F)cc3)c12,outcome,[12],inactive
same,Potency,[5],inactive
same,Potency,[6],inactive
same,Potency,[7],inactive
same,Potency,[9],inactive
same,outcome,[11],inactive
COc1cc(C(=O)NC2CCCNC2)cc(OC)c1OC (stereo unspecified),Potency,[5],12.8 µM (active)
O=C(O)CCCC[C@@H]1SC[C@@H]2NC(=O)N[C@@H]21,outcome,[13],inactive
same,outcome,[14],inactive
same,outcome,[15],inactive
same,outcome,[16],inactive
same,outcome,[17],inactive
same,Potency,[5],inactive
same,Potency,[6],inactive
same,outcome,[18],inactive
same,outcome,[19],inactive
Nc1c(NC/C=C\COc2cc(CN3CCCCC3)ccn2)c(=O)c1=O,activity,[1],-6.1%
same,"activity change, negative = inhibition",[2],2.26%
same,activity,[3],-13.9%
same,activity,[4],-8.61%
same,Potency,[5],inactive
same,Potency,[7],inactive
same,Potency,[8],inactive
same,Potency,[9],inactive
same,outcome,[11],inactive
